A selection: hits, their analogues and other compounds. The true share with any hit is near 2.5%.
MEKK2 mut-MEK5: MEK5 binding signal on mutant MEKK2 PB1, primary screen, biochemical, multiplex bead flow cytometry, Alexa488-MEK5; Alexa488-MEK5 binding to MEKK2 mutant; hit rate 0.35% among 290,000; percent response, % at 10 µM; AID 1530, 2009; in the data active = percent response above about 24%, passing the limit was not always enough
MEKK2 WT-MEK5: modulators of MEK5 binding to wildtype MEKK2, primary screen, biochemical, multiplex bead flow cytometry, Alexa488-MEK5; Mitogen-activated protein kinase kinase kinase 2 (Homo sapiens), Q9Y2U5; Alexa488-MEK5 binding to MEKK2 WT; actives lie on both sides; binding response (% of control), % at 10 µM; hit rate 1.1% among 290,000; AID 1531, 2009; in the data active = binding response below about 67% or above about 130%
GRK2 aptamer HTS: compounds blocking aptamer binding on GRK2 – biochemical, human GRK2, bead flow cytometry, HTS, primary screen | Beta-adrenergic receptor kinase 1 (Homo sapiens), P25098 | hit rate 0.59% among 330,000 | FAM-aptamer displacement from GRK2 | inhibition of aptamer binding, % at 10 µM;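 active = inhibition of aptamer binding above 40%, roughly 3 SD of noise, on plates passing a quality check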;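 note: median bead fluorescence of bound FAM aptamer so fluorescent compounds give negative values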
MEKK3 PB1 HTS: modulators of MEKK3-MEK5 PB1 binding, primary screen, biochemical, wildtype MEKK3, multiplex bead flow cytometry, Alexa488-MEK5; Mitogen-activated protein kinase kinase kinase 3 (Homo sapiens), Q99759; binding response (% of control), % at 10 µM; bead-based flow cytometry, Alexa488-MEK5 binding to MEKK3; actives lie on both sides; 0 = blocked by unlabeled MEK5, 100 = vehicle; hit rate 1.4% among 290,000; AID 1529, 2009;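 active = binding response more than 3 SD above or below the average of its plate-row segment, actives on both sides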;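 note: Alexa488 bead fluorescence after subtracting the streptavidin-only scavenger bead signal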
Target sequence (Q99759 whole entry, looked up): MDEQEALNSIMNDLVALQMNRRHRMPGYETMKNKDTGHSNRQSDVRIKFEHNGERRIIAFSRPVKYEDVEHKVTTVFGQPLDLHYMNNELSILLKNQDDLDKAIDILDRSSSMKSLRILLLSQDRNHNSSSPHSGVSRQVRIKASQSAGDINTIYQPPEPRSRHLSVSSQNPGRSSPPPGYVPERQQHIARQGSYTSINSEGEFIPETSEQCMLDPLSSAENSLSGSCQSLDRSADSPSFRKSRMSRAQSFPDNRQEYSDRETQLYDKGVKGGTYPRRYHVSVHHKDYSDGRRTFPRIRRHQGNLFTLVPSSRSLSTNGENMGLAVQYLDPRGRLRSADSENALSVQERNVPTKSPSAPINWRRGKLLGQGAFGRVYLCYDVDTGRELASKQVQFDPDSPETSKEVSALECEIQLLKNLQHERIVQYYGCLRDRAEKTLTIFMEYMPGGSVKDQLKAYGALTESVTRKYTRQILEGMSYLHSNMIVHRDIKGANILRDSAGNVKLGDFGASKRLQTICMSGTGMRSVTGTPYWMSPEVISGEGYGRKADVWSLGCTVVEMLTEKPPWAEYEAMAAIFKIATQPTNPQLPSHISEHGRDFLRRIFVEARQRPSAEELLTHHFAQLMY
MEKK2wt confirm: modulators of MEK5 binding to wildtype MEKK2, confirmation, biochemical, single concentration, multiplex bead flow cytometry; Alexa488-MEK5 binding to MEKK2 WT; actives lie on both sides; shares compounds with MEKK3 PB1 HTS; hit rate 2.4% among 5,900; binding response (% of control), % at 10 µM; in the data active = binding response below about 16% or above about 210%; inactive = in between
MEKK2mut-MEK5: mutant MEKK2 PB1-MEK5 binding signal retest – biochemical, single concentration, multiplex bead flow cytometry, confirmation. hit rate 2% among 5,900. Alexa488-MEK5 binding to MEKK2 mutant. percent response, % at 10 µM. shares compounds with MEKK3 PB1 HTS; in the data active = percent response mostly above about 71%, no sharp cut-off; inactive = mostly below about 38%;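 note: higher means compound restores mutant binding toward wildtype level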
MEKK3 confirm: MEKK3 wild-type PB1 binding to MEK5, inhibitors, confirmation, biochemical, bead multiplex flow cytometry, single concentration, wildtype; hit rate 1.8% among 5,900; Alexa488-MEK5 binding to MEKK3; hits give low values; AID 1894, 2009; binding response (% of control), % at 10 µM; shares compounds with MEKK3 PB1 HTS;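 active = binding response below 72% of control, or above a set upper limit, though filed actives all read lower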;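 note: lower values mean stronger disruption of MEK5 binding to MEKK3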
Numbers stand for hits; - = inactive; . = no result given; [ ] = remark or other dose.

SMILES | MEKK2 mut-MEK5 | MEKK2 WT-MEK5 | GRK2 aptamer HTS | MEKK3 PB1 HTS | MEKK2wt confirm | MEKK2mut-MEK5 | MEKK3 confirm
c1ccc(Cc2ccc(OCCCNC3CCCC3)cc2)cc1 | - | 138 | - | - | - | - | -
O=C(CCl)Nc1cc(S(=O)(=O)N2CCCCCC2)ccc1Cl | - | - | - | 130 | - | - | -
Cc1cc(C)nc(NC(=O)c2ccc([N+](=O)[O-])o2)n1 | - | - | - | 128 | - | - | -
COCCN(C(=O)COC(=O)c1ccc2[nH]c(C)c(C)c2c1)c1c(N)n(Cc2ccccc2)c(=O)[nH]c1=O | . | . | - | . | . | . | .
Cc1ccc(C(=O)C[n+]2cccc3cc(C)ccc32)cc1 | . | . | - | 25.0[inhibitor] | - | - | -
CC(C)c1ccc(C(C)NCCS(=O)(=O)c2ccc(Cl)cc2)cc1 (stereo not given) | - | - | - | - | . | . | .
CC(C)(C)c1ccc(C(=O)Nc2cccc(-n3cnnn3)c2)cc1 | - | - | - | - | . | . | .
O=C(CCSCCC(=O)NCCN1CCOCC1)NCCN1CCOCC1 | - | - | - | 81[inhibitor] | - | - | -
Cc1ccc(N(CC(=O)NC(C)(C)C)C(=O)CS(=O)CC(=O)Nc2ccc(F)cc2)cc1 (stereo not given) | - | - | - | - | . | . | .
N=C1CCCN1CC(=O)c1ccc(Br)cc1 | - | - | - | 143 | - | - | -
Cc1cc(-c2nnc(CSc3nnc(NC(=O)c4ccc(C(C)(C)C)cc4)s3)o2)ccc1[N+](=O)[O-] | - | - | - | - | . | . | .
COc1ccccc1NC(=O)C(=O)NNS(=O)(=O)c1ccc2ccccc2c1 | - | - | - | 131.0 | - | - | -
O=C(NCc1cccs1)c1ccc(Cl)c(S(=O)(=O)N2CCCC2)c1 | - | - | - | 74[inhibitor] | - | - | -
CCN1C(c2ccccc2)=C(c2ccccc2)S/C1=C\C=C1/SC(=S)N(C)C1=O | - | -8.0 | - | 33.0[inhibitor] | - | - | 70.0
O=C(NCCc1c[nH]c2ccccc12)c1cncc(Br)c1 | - | - | - | - | . | . | .
Cc1ccc2nc(SCC(=O)N3CCCCC3)nc(=O)n2c1 | . | . | - | . | . | . | .
O=C(NCc1ccccc1)c1ccc(=O)[nH]n1 | - | - | - | - | . | . | .
CN1CCN(CCCN2c3ccccc3Sc3ccc(C(F)(F)F)cc32)CC1 | - | 168 | - | - | - | - | -
O=C(Nc1nnc(-c2ccc3c(c2)CCCC3)o1)c1c(F)cccc1F | - | - | - | 68[inhibitor] | - | - | -
COC(=O)C1=C(C)NC(=O)CC1c1cccc(Cl)c1Cl (stereo not given) | - | - | - | - | . | . | .
CC(=O)Nc1ccc(OC(=O)c2cc3cc(Br)ccc3oc2=O)cc1 | - | - | - | - | . | . | .
CN(C)c1ccc(/C=C/C=C2/SC(=S)N(c3ccccc3)C2=O)cc1 | . | . | - | 0.0[inhibitor] | - | - | 69
COCC1CCN(C(=O)c2cc(COc3cc(C)c(Cl)c(C)c3)on2)C1 (stereo not given) | - | - | - | - | . | . | .
C#CCOCCOCCOCCNc1nc(N2CCN(C(=O)[C@H](CCCCN)n3cc([C@@H](N)C(C)CC)nn3)CC2)nc(N2CCN(C(=O)[C@H](Cc3ccc(O)cc3)n3cc([C@@H](N)CC(C)C)nn3)CC2)n1 (stereo not given in full) | - | 158.0 | - | - | - | - | -
CC(=O)CSc1nnc2c3ccccc3nc(C(C)(C)C)n12 | - | 63.0[inhibitor] | - | 73.0[inhibitor] | - | - | -
SMILES | MEKK2 mut-MEK5 | MEKK2 WT-MEK5 | GRK2 aptamer HTS | MEKK3 PB1 HTS | MEKK2wt confirm | MEKK2mut-MEK5 | MEKK3 confirm
O=C(Cn1cnc2sc3c(c2c1=O)CCCC3)NCC(=O)Nc1c(F)cc(F)cc1Br | - | - | - | - | . | . | .
Cn1c(=O)c(NCCc2ccccc2)c2c3c(cccc31)C(=O)c1ccccc1-2 | - | 62.0[inhibitor] | - | - | - | - | -
Fc1ccc(N2CCN(c3nc(CN4CCOCC4)nc4scc(-c5ccccc5)c34)CC2)cc1 | - | - | - | - | . | . | .
Cc1cccc(NC(=O)/C=C/c2ccc([N+](=O)[O-])s2)c1 | - | - | - | - | . | . | .
CCCCNCc1cc(Br)c(OCc2cccs2)c(OC)c1 | - | 136 | - | - | - | - | -
CC[C@@H](C)[C@@H]1CN([C@@H](CN2CCC[C@H]2CN2C(N)=NC[C@H]2CC(C)C)C(C)C)C(=N)N1CCc1ccc(Cl)c(Cl)c1 | . | . | - | . | . | . | .
O=C(NCc1ccco1)/C(=C\c1ccc(F)cc1)NC(=O)c1ccco1 | - | - | - | - | . | . | .
Oc1ccc(-c2n[nH]c(=S)n2-c2ccc3c(c2)OCCO3)c(O)c1 | - | - | - | 70.0[inhibitor] | - | - | -
CC(C(=O)NCc1cccnc1)N1C(=O)c2ccccc2C1=O (stereo not given) | - | - | - | 126 | - | - | -
COCCCNCCCCSc1ccc(Cl)cc1 | - | - | - | 52[inhibitor] | - | - | -
CC(C)C/C=C1\CCc2c([nH]c3ccccc23)C1=O | - | - | - | - | . | . | .
CCc1cccc(CC)c1N(COC)C(=O)Cn1nnc2ccccc21 | . | . | - | . | . | . | .
CC#CCN1c2ccccc2[C@]23C[C@@H](C(=O)OC)N(C(=O)c4ccco4)C2=NC(C(=O)OC)=C(C(=O)OC)[C@H]13 | - | 151 | - | - | - | - | -
Nn1c(SCC(=O)Nc2nccs2)nnc1C1CC1 | - | - | - | - | . | . | .
OC(CNCc1ccco1)Cn1c2ccc(Br)cc2c2cc(Br)ccc21 (stereo not given) | 47 | 216 | - | - | - | - | -

Source: PubChem
